# Measured values reported in PubChem BioAssay (NCATS).
# A number with no mark means an inactive call. Results filed as inconclusive are left out. Where a call stands in place of a potency, no number is given. Active and inactive are the calls of the source. Unless noted, calls come from the whole dose curve; as a rule, active = well fitted curve in the direction sought with a large enough effect; inconclusive = small, poorly fitted or top-dose-only effect, or another doubt; inactive = no such curve, though single readings can be large; an effect the other way counts as inactive or inconclusive.
# Experiments:
# [1] = molecular target: Nuclear receptor subfamily 1 group I member 3 (Homo sapiens) (UniProt Q14994); assay: Primary qHTS for antagonist of constitutive androstane receptor (CAR) against the NCATS DSHEA and TCM libraries (AID 1794836);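 note: HepG2 cells stably expressing hCAR with CYP2B6 luciferase reporter stimulated by CITCO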
# Chain of Nuclear receptor subfamily 1 group I member 3 (Homo sapiens) (Q14994 whole entry, looked up): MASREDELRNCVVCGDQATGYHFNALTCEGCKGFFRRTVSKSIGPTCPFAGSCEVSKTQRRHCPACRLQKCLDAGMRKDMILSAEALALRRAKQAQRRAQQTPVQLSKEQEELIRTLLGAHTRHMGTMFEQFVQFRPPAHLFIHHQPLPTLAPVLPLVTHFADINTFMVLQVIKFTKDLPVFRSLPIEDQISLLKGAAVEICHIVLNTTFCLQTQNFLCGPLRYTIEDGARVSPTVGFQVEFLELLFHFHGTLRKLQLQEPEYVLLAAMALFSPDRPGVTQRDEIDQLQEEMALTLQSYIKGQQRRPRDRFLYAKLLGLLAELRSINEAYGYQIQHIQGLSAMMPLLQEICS
# How it was run: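 Antagonist mode: CAR reporter luminescence (ONE-Glo) in HepG2-CYP2B6-hCAR cells stimulated with 48 uM CITCO (final) over 24 h at 37 C, compounds titrated; viability read first by CellTiter-Fluor fluorescence.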
# [2] = KB-8-5-11 P-gp reporter qHTS against the NCATS DSHEA and TCM libraries (AID 1919977)
# How it was run: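 CellTiter-Glo luminescence after ~72 h exposure at 37C gave viability of KB-8-5-11 cells, the P-gp-overexpressing subline. Substances were titrated; colchicine was omitted from assay medium.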
# [3] = molecular target: Peroxisome proliferator-activated receptor delta (Homo sapiens) (UniProt Q03181); assay: qHTS assay for small molecule agonists of peroxisome proliferator-activated receptor delta signaling (AID 588534; calls by dose curve)
# Chain of Peroxisome proliferator-activated receptor delta (Homo sapiens) (Q03181 whole entry, looked up): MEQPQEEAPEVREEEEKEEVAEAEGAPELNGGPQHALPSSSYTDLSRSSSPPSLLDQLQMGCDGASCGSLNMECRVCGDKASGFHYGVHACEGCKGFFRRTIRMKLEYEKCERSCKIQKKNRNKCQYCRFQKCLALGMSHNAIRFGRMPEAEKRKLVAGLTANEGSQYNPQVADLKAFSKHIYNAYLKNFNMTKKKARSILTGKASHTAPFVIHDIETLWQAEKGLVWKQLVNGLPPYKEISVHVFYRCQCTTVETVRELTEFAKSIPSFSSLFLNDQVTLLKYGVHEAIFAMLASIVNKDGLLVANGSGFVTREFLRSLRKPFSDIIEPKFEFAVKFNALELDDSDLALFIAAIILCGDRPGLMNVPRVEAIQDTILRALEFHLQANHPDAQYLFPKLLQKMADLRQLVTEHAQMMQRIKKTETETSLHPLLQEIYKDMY
# How it was run: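 Agonist-mode beta-lactamase reporter readout (CCF4 dye, 2 h at RT) after 18 h at 37 °C exposure to a titration; Hill-equation fitting gave EC50 and maximal response.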
# [4] = Cell Viability - BJ (AID 421; calls by dose curve;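 note: potency is the fitted concentration of half-maximal effect; cells exposed to compound for 40 hours at 37 °C before readout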); conditions: BJ fibroblast viability, qHTS
# How it was run: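 Quantitative HTS: ATP depletion in BJ cells after 40 hr compound exposure in complete culture medium, detected with CellTiter-Glo; AC50 from standard Hill fits.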
# [5] = Cell Viability - HepG2 (AID 433; calls by dose curve;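 note: potency is the fitted concentration of half-maximal effect; cells exposed to compound for 40 hours; potency for ATP loss meaning cytotoxicity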); conditions: qHTS
# How it was run: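 ATP luminescence (CellTiter-Glo) after 40 h compound exposure, 37 °C, HepG2, 1500 cells/well, complete medium. Normalized: DMSO = basal, 100 uM tamoxifen = 100% inhibition. AC50 via standard Hill equation.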
# [6] = Cell Viability - MRC5 (AID 434; calls by dose curve;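 note: potency is the fitted concentration of half-maximal effect; cells exposed to compound for 40 hours at 37 °C; potency reflects cytotoxicity seen as loss of intracellular ATP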); conditions: MRC5 lung fibroblast viability, qHTS
# How it was run: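 AC50 values come from Hill-equation fits of intracellular ATP loss, measured by CellTiter-Glo luminescence. Normal lung fibroblasts (MRC5) had 40 hr compound treatment at 37 C, normalized between DMSO and 100 uM tamoxifen.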
# [7] = Cell Viability - SK-N-SH (AID 435; calls by dose curve; note: potency is the fitted concentration of half-maximal effect); conditions: SK-N-SH neuroblastoma cell viability qHTS
# How it was run: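 CellTiter-Glo ATP luminescence, 20 min RT read; cells pre-plated 5 hr, compound 40 hr at 37 °C, 1500 cells/well, complete medium. Normalized DMSO = 0, 100 uM tamoxifen = 100% inhibition; Hill-fit AC50.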
# [8] = Cell Viability - N2a (AID 540); conditions: N2a mouse neuroblastoma cell viability; at 92.2 µM (top of the series); note: nearly all actives have a fitted effect of over 45% in size
# How it was run: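 CellTiter-Glo ATP luminescence, read 20 min after reagent at room temperature, reported viability following 40 h compound treatment at 37 °C. N2a mouse neuroblastoma cells seeded 1500/well; Hill equation gave AC50.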
# [9] = Cell Viability - HUV-EC-C (AID 542);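 note: cells exposed to compound for 40 hours; nearly all actives have a fitted effect of over 35% in size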
# How it was run: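 CellTiter-Glo luminescence measured ATP loss in HUV-EC-C cells (1000/well) after 40 hr compound exposure at 37 °C, in complete culture medium. Concentration-response data were Hill-fitted to give AC50.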
# [10] = Cell Viability - SH-SY5Y (AID 544); conditions: SH-SY5Y neuroblastoma cell viability; viability change, negative = cytotoxic: at 92.2 µM (top of the series);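 note: cells exposed to compound for 40 hours; nearly all actives have a fitted effect of over 55% in size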
# How it was run: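 Cytotoxicity measured via ATP-dependent luciferase luminescence (CellTiter-Glo) following 40 h, 37 °C exposure of 1500 SH-SY5Y cells per well. Concentration-response data were fitted with the standard Hill equation to give AC50.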
# [11] = Cell Viability - Renal Proximal Tubule (AID 545); conditions: renal proximal tubule cells viability; at 91.7 µM (top of the series), primary cells of rat origin unless noted;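 note: cells exposed to compound for 40 hours; nearly all actives have a fitted effect of over 40% in size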
# How it was run: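 Rat kidney proximal tubule cells, freshly isolated; 1000 cells/well, 5 hr settle, compound 40 hr 37 °C. CellTiter-Glo 20 min RT, luminescence read. AC50 by standard Hill fit.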
# [12] = Cell Viability - Mesenchymal (AID 546);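 note: cells exposed to compound for 40 hours before reading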
# How it was run: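 CellTiter-Glo luminescence (intracellular ATP, 20 min room temperature) after 40 hr compound exposure at 37 °C of 1000 glomerulus-derived human kidney mesenchymal cells/well; AC50 values obtained by fitting qHTS concentration-response data to the Hill equation.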
# [13] = qHTS Assay for Identification of Small Molecule Inducers of Hypoxia Response (AID 2120; active = well fitted curve in the direction sought with a large enough effect in the signal ratio, with a control signal flat, not every such curve was filed as active; the % refers to the signal ratio)
# How it was run: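 Reporter induction read as the CCF4 blue/green (460nm/530nm) emission ratio after 2.5 h dye loading at room temperature. ME-180 HRE-beta-lactamase cells received titrated compounds for 17 h at 37 degrees Celsius; AC50 values derived.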
# [14] = molecular target: Voltage-gated inwardly rectifying potassium channel KCNH2 (Homo sapiens) (UniProt Q12809); assay: qHTS Assay for Small Molecule Inhibitors of the Human hERG Channel Activity (AID 588834);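 note: top concentration of the series differs between compounds; lower thallium flux fluorescence means stronger hERG block; nearly all actives have a fitted effect of over 50% in size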
# Chain of Voltage-gated inwardly rectifying potassium channel KCNH2 (Homo sapiens) (Q12809 whole entry, looked up): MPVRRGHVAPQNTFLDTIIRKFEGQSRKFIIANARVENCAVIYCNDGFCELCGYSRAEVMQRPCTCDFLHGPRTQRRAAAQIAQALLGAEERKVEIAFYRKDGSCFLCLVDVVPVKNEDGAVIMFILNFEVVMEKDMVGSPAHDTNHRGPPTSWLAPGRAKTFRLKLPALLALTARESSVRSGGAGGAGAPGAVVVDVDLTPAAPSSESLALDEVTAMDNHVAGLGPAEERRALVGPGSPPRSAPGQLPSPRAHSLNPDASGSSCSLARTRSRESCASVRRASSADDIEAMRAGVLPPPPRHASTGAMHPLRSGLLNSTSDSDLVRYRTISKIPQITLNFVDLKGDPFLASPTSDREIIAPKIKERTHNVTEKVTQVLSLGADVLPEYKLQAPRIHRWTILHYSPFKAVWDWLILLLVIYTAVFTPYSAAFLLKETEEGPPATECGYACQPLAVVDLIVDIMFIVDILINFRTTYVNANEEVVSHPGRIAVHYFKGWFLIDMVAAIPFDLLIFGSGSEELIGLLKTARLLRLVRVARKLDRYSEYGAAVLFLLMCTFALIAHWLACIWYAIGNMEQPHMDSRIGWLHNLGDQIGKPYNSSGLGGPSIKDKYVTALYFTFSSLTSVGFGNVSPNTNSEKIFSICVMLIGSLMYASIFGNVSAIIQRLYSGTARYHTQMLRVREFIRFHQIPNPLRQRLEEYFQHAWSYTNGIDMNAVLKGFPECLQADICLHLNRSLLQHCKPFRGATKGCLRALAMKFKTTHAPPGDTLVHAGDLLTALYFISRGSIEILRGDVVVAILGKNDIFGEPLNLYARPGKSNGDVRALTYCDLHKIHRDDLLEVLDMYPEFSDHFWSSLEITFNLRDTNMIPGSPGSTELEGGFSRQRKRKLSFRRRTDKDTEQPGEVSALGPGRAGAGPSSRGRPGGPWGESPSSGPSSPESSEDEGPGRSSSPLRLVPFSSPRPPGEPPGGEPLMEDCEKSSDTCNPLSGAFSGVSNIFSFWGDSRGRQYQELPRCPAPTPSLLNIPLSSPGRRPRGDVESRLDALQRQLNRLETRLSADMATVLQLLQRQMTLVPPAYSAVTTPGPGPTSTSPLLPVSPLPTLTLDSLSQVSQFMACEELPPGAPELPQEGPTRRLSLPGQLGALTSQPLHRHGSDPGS
# How it was run: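 Thallium-flux (FluxOR) read-out on FDSS: fluorescence read 10 s before and 2 min after stimulation buffer. hERG-BacMam-transduced U2OS cells, compound exposure about 10 min. AC50 by standard Hill equation.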
# [15] = qHTS assay for small molecule disruptors of the mitochondrial membrane potential - 1 hr assay (AID 651754; calls by dose curve; note: nearly all actives have a fitted effect of over 35% in size)
# How it was run: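 Mitochondrial potential in living HepG2 cells after 1 hr compound treatment at 37C was read with Mito-MPS dye added for a further 30 min. Red aggregate and green monomer fluorescence were measured; loss of potential leaves dye as cytoplasmic monomers.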
# [16] = molecular target: Peroxisome proliferator-activated receptor alpha (Homo sapiens) (UniProt Q07869); assay: qHTS assay for small molecule agonists of the peroxisome proliferator-activated receptor alpha (PPARalpha) signaling pathway (AID 651778); conditions: PathHunter PPARalpha complementation, chemiluminescence, 6 h; stronger effect = higher value
# Chain of Peroxisome proliferator-activated receptor alpha (Homo sapiens) (Q07869 whole entry, looked up): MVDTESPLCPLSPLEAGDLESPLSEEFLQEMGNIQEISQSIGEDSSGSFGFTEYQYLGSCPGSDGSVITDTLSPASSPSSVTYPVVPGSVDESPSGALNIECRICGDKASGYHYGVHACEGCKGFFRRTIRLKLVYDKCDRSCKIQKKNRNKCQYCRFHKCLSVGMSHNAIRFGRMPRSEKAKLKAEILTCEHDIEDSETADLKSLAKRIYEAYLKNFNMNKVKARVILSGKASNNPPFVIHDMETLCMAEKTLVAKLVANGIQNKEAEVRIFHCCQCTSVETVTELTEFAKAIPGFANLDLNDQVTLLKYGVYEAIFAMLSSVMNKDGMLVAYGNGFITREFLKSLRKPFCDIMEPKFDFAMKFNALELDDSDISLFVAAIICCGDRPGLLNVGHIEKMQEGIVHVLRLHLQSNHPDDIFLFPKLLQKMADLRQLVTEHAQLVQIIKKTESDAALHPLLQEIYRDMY
# How it was run: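 Chemiluminescence from complemented enzyme reported PPARalpha activation in cells after 6 hr of compound treatment at 37 C. The detection reagent was incubated for 60 min at room temperature, and compounds were scored as agonists.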
# [17] = qHTS assay for small molecule agonists of the antioxidant response element (ARE) signaling pathway measured by Nrf2-dependant transcriptional activity (AID 720636; active = well fitted curve in the direction sought with a large enough effect in the repeat runs; an effect the other way counts as inactive or inconclusive;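 note: HepG2 cells with an ARE-driven luciferase reporter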)
# How it was run: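 Reporter gene assay, HepG2 ARE-luc: 16 hr compound, 37 C, 5% CO2; read-out luciferase luminescence.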
# [18] = qHTS assay for small molecule agonists of the antioxidant response element (ARE) signaling pathway measured by Nrf2-dependant transcriptional activity - cell viability counter screen (AID 720653; active = well fitted curve in the direction sought with a large enough effect in the repeat runs; an effect the other way counts as inactive or inconclusive); conditions: ARE-bla HepG2 viability, CellTiter-Glo ATP luminescence, 16 h; stronger effect = lower value
# How it was run: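 Cytotoxicity counter screen: intracellular ATP quantified by CellTiter-Glo luminescence in the same ARE-bla HepG2 plates, after 16 h compound exposure and a 2 h beta-lactamase substrate step.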
# [19] = qHTS assay for cell viability of HEK293 cells (AID 743288); conditions: ATP luminescence (CellTiter-Glo), 18 h; max response: stronger effect = lower value; note: nearly all actives have a fitted effect of over 50% in size
# How it was run: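 ATP luminescence (CellTiter-Glo) reports metabolically competent cell number after parental HEK293 cells, 2,000/well, were treated with DMSO-dissolved compounds for 18 h at 37 C; reagent incubation 30 min, room temperature.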
# [20] = qHTS assay for cell viability of the p53RE-bla HCT-116 cell line (AID 743292); note: nearly all actives have a fitted effect of over 55% in size
# How it was run: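 Readout: CellTiter-Glo luminescence after 30 min RT. Treatment: compounds in DMSO, 16 h, 37 C. Cells: CellSensor p53RE-bla HCT-116, 4,000/well, preincubated 5 h.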
structure (smiles),measurement,setting,value
C=C1CC[C@H](O)C/C1=C\C=C1/CCC[C@]2(C)[C@@H]([C@H](C)CC[C@H](C)C(C)C)CC[C@@H]12,Potency,[1],inactive
same,Potency,[2],inactive
CC[C@H](CC[C@@H](C)[C@H]1CCC2C3CCC4C[C@@H](O)CC[C@]4(C)C3CC[C@@]21C)C(C)C (stereo partly drawn),Potency,[1],inactive
same,Potency,[2],inactive
COc1ccc2ccc(=O)oc2c1,Potency,[1],inactive
same,Potency,[2],inactive
O=C(/C=C/c1ccc(O)c(O)c1)OC1[C@H](O)CC(O)(C(=O)O)C[C@@H]1O (stereo partly drawn),Potency,[1],inactive
same,Potency,[2],inactive
CC(C)(O)[C@@H]1CC[C@](C)([C@H]2[C@@H](O)C[C@@]3(C)[C@@H]4C[C@H](O)[C@H]5C(C)(C)[C@@H](O[C@@H]6OC[C@@H](O)[C@H](O)[C@H]6O[C@@H]6O[C@H](CO)[C@@H](O)[C@H](O)[C@H]6O)CC[C@@]56C[C@@]46CC[C@]23C)O1,Potency,[1],inactive
same,Potency,[2],inactive
CC(=O)O[C@H]1[C@H](O[C@H]2CC[C@]34C[C@]35CC[C@]3(C)[C@@H]([C@@]6(C)CC[C@@H](C(C)(C)O)O6)[C@@H](O)C[C@@]3(C)[C@@H]5C[C@H](O[C@@H]3O[C@H](CO)[C@@H](O)[C@H](O)[C@H]3O)[C@H]4C2(C)C)OC[C@@H](O)[C@@H]1O,Potency,[1],inactive
same,Potency,[2],inactive
COc1cc(/C=C/c2ccccc2)oc(=O)c1,Potency,[1],inactive
same,Potency,[2],inactive
O=C(OCC1=C[C@@H](O)[C@@H]2C=CO[C@@H](O[C@@H]3O[C@H](CO)[C@@H](O)[C@H](O)[C@H]3O)[C@H]12)c1ccc(O)cc1,Potency,[1],inactive
same,Potency,[2],inactive
COc1ccc(/C=C/c2cc(OC)cc(=O)o2)cc1,outcome,[3],inactive
same,Potency,[1],inactive
O=C(/C=C/c1ccc(O)c(O)c1)O[C@H]1[C@H](O)C[C@](O)(C(=O)O)C[C@H]1OC(=O)/C=C/c1ccc(O)c(O)c1,Potency,[1],inactive
same,Potency,[2],inactive
CCCCCCCCCCCCCCCCCCCCCCCCCCCCCCO,"activity change, negative = inhibition",[2],8.26% [at 3.26 µM]
CC(C)[C@H](C)CC[C@@H](C)[C@H]1CC[C@H]2[C@@H]3CC=C4C[C@@H](O)CC[C@]4(C)[C@H]3CC[C@]12C,Potency,[2],inactive
Clc1ccc2ccccc2c1,Potency,[4],> 92 µM
same,Potency,[5],> 92 µM
same,Potency,[6],> 92 µM
same,Potency,[7],> 92 µM
same,"activity change, negative = cytotoxicity",[8],3.7%
same,Potency,[9],inactive
same,Potency,[10],inactive
same,"activity change, negative = cytotoxicity",[11],-5.07%
same,outcome,[12],inactive
same,outcome,[13],inactive
same,outcome,[3],inactive
same,Potency,[14],inactive
same,Potency,[15],inactive
same,max response,[16],0.9%
same,outcome,[17],inactive
same,max response,[18],4.36%
same,max response,[19],3.91%
same,Potency,[20],inactive
CC1=CC[C@H](C(C)C)C=C1,Potency,[2],inactive
C[C@@H]1O[C@@H](OC[C@H]2OC(Oc3c(-c4ccc(O)c(O)c4)oc4cc(O)cc(O)c4c3=O)[C@H](O)[C@@H](O)[C@@H]2O)[C@H](O)[C@H](O)[C@H]1O (stereo partly drawn),Potency,[2],inactive
CCCCCCCCCCCCCC(=O)O,Potency,[2],inactive
CC(C)=CCC[C@](C)(O)[C@H]1CC[C@]2(C)[C@@H]1[C@H](O)CC1[C@@]3(C)CC[C@H](O)C(C)(C)[C@@H]3[C@@H](O[C@@H]3O[C@H](CO)[C@@H](O)[C@H](O)[C@H]3O[C@@H]3O[C@H](CO)[C@@H](O)[C@H](O)[C@H]3O)C[C@]12C (stereo partly drawn),Potency,[2],inactive
C=CC(C)(CCC=C(C)C)OC(C)=O (stereo not drawn),Potency,[2],inactive
C=CCc1ccc(OC)c(OC)c1,outcome,[3],inactive
same,Potency,[2],inactive
CC1(C)CC[C@]2(C(=O)O)CC[C@]3(C)C(=CCC4[C@@]5(C)CC[C@H](O)[C@@](C)(CO)C5CC[C@]43C)[C@H]2C1 (stereo partly drawn),Potency,[2],inactive
